This is an account of results in PMC7862700, “An all-to-all approach to the identification of sequence-specific readers for epigenetic DNA modifications on cytosine”.

What all share (experiment): DAPPL (digital affinity profiling via proximity ligation, sequencing); 10 mM Tris-HCl pH 7.5, 50 mM NaCl, 1 mM DTT, 4% glycerol, room temperature, 30 min; GST-TFs on glutathione beads, 16-mer random dsDNA library, 0.1% formaldehyde crosslink after washing; high values mean tight binding
One assay deals with T1, FLI1 (Homo sapiens, UniProt Q01543 1-452).
T1 sequence: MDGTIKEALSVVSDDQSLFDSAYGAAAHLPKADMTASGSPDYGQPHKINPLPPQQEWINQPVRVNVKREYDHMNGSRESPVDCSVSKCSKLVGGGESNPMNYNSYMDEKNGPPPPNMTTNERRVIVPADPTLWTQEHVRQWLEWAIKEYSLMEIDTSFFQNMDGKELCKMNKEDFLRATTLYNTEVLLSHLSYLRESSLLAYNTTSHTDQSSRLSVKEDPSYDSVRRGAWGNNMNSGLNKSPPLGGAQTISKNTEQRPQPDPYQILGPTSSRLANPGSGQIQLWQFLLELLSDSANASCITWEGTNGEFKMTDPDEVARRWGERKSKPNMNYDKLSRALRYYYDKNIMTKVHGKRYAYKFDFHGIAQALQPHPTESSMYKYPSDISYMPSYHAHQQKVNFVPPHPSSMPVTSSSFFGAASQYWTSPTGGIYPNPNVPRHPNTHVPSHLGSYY
Conditions: protein: recombinant; tags: N-terminal GST; dsDNA, one strand shown. An outline of the steps:
(§1)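 Sequencing on an Illumina NextSeq500 followed washing, crosslinking with 0.1% formaldehyde, proximity ligation (BsaI/T4 ligase, 1 h, 37 °C) and PCR amplification of pools that had been incubated for 30 min at room temperature with 200 nmole of a random double-stranded 16-mer DNA library in Tris/NaCl/DTT/glycerol buffer. Each pool held DNA-barcoded human transcription factors, expressed in yeast as GST fusions and captured on glutathione beads, plus a tag-only sample. Binding signal is a hexamer's read frequency for a factor divided by its frequency in the tag-only sample.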

The target of the next assay is T2, ELK1 (Homo sapiens, UniProt P19419 1-428).
T2 sequence: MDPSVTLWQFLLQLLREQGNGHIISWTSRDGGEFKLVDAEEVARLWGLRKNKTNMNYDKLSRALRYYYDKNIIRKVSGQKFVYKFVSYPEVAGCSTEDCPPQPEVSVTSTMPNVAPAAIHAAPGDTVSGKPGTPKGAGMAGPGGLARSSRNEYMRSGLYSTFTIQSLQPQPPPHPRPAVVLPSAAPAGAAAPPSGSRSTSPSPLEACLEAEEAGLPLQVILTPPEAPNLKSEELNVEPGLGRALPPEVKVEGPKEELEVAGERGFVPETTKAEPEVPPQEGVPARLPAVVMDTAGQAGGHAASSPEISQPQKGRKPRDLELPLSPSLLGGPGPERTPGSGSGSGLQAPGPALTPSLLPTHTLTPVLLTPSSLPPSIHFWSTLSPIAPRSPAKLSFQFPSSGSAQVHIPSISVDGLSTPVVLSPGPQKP
The following applies: protein: recombinant; tags: N-terminal GST; dsDNA, one strand shown. In short, it runs like this:
as §1

For the next assay, the target named is T3, GABPA (Homo sapiens, UniProt Q06546 1-454).
T3 sequence: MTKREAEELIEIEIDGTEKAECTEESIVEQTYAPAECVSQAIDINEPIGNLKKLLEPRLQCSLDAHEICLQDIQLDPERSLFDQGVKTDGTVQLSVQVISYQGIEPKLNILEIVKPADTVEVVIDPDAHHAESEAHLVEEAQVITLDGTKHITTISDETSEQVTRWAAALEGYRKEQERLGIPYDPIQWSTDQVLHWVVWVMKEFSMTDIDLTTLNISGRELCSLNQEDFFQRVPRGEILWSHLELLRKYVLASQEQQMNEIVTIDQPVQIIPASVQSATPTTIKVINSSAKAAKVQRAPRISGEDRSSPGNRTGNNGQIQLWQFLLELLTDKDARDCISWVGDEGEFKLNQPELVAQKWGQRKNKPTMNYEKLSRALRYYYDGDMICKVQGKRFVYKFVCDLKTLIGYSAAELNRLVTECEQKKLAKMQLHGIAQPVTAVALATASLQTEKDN
The following applies: protein: recombinant; tags: N-terminal GST; dsDNA, one strand shown. An outline of the steps: as §1

In a further assay the target is T4, ERG (Homo sapiens, UniProt P11308 1-479).
T4 sequence: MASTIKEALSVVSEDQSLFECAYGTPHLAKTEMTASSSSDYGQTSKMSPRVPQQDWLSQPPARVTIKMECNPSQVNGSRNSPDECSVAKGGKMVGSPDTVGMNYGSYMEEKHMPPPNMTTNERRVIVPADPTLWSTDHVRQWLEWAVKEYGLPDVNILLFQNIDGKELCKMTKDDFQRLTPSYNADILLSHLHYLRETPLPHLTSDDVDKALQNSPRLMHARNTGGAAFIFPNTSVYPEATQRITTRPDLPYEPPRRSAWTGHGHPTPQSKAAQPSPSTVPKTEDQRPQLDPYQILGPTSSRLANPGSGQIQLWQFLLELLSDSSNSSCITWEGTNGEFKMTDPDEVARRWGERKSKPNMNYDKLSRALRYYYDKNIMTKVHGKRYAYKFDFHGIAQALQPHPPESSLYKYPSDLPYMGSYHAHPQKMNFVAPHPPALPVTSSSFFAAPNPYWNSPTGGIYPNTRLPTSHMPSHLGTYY
The following applies: protein: recombinant; tags: N-terminal GST; dsDNA, one strand shown. An outline of the steps:
as §1

In a further assay the target is ELF1 (Homo sapiens, UniProt P32519 1-619). The following applies: protein: recombinant; tags: N-terminal GST; dsDNA, one strand shown. An outline of the steps: as §1
Sequence of ELF1 (P32519 whole entry): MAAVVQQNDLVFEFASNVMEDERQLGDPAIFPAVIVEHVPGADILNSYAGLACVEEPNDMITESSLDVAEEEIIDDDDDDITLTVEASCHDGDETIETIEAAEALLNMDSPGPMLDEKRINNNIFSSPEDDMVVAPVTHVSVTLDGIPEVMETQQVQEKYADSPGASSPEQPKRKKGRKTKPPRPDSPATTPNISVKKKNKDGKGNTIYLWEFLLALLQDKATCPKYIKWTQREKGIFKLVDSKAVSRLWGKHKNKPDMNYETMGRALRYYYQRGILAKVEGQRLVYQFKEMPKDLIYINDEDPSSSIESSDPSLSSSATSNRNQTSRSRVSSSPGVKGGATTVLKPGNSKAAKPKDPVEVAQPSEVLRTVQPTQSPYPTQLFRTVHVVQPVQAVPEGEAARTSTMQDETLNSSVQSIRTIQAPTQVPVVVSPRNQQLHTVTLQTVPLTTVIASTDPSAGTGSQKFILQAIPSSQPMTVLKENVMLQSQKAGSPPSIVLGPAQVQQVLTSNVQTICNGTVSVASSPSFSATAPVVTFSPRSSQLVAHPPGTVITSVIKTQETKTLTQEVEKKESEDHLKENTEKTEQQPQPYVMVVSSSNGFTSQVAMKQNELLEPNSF
For a further assay, the target named is T5, EHF (Homo sapiens, UniProt Q9NZC4 1-300).
T5 sequence: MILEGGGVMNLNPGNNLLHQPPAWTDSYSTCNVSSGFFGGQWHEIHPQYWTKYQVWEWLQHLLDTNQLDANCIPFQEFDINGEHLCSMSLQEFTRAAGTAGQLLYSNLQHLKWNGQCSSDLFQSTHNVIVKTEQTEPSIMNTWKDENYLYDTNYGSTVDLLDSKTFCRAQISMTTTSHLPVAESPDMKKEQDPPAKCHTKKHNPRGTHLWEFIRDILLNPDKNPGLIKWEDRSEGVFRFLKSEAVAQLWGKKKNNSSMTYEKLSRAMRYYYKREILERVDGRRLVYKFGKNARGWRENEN
Conditions: protein: recombinant; tags: N-terminal GST; dsDNA, one strand shown. In short, it runs like this:
as §1

Another assay has as its target SPI1 (Homo sapiens, UniProt P17947 1-270). Conditions: protein: recombinant; tags: N-terminal GST; dsDNA, one strand shown. An outline of the steps: as §1
The target of another assay is SPIB (Homo sapiens, UniProt Q01892 1-262). The following applies: protein: recombinant; tags: N-terminal GST; dsDNA, one strand shown. In short, it runs like this: as §1
Sequence of SPIB (Q01892 whole entry): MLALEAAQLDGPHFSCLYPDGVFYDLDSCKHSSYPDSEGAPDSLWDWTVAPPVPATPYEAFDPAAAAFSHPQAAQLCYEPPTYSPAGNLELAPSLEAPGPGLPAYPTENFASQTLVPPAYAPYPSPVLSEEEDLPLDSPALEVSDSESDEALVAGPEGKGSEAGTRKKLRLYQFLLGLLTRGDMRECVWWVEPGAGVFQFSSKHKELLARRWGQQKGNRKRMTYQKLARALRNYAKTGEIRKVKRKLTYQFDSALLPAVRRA
Another assay has as its target T6, ELK3 (Homo sapiens, UniProt P41970 1-407).
T6 sequence: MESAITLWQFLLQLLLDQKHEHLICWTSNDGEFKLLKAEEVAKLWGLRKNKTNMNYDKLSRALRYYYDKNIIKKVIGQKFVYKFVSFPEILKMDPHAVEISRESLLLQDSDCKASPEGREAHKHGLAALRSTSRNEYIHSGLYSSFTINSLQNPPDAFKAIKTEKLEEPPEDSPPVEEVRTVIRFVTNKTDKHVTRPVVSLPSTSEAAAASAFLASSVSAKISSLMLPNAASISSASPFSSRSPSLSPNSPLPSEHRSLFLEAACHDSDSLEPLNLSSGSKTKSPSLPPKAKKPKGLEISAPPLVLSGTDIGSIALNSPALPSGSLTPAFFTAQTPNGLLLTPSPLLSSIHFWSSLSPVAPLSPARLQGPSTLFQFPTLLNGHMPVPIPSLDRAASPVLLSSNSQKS
The following applies: protein: recombinant; tags: N-terminal GST; dsDNA, one strand shown. An outline of the steps: as §1

Another assay addresses T7, FEV (Homo sapiens, UniProt Q99581 1-238).
T7 sequence: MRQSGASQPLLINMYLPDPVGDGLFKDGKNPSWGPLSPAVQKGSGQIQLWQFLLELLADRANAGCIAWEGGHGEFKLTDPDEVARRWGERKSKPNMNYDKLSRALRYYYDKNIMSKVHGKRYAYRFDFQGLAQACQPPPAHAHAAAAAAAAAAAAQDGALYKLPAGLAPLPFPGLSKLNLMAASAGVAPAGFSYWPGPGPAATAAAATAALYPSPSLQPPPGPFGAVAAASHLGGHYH
The following applies: protein: recombinant; tags: N-terminal GST; dsDNA, one strand shown. An outline of the steps:
as §1

A further assay concerns the target ETV5 (Homo sapiens, UniProt P41161 1-510). The following applies: protein: recombinant; tags: N-terminal GST; dsDNA, one strand shown. An outline of the steps:
as §1

For the next assay, the target named is HSF1 (Homo sapiens, UniProt Q00613 1-529). The following applies: protein: recombinant; tags: N-terminal GST; chain copies: 3; dsDNA, one strand shown. An outline of the steps:
as §1

For another assay, the target named is T8, SPIC (Homo sapiens, UniProt Q8N5J4 1-248).
T8 sequence: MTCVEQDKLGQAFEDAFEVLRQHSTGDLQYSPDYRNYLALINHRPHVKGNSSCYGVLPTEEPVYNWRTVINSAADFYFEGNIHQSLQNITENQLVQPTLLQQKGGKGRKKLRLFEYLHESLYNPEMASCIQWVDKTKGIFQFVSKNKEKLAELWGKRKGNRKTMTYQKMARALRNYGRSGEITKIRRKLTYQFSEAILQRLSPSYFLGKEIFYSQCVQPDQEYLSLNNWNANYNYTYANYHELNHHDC
Conditions: protein: recombinant; tags: N-terminal GST; dsDNA, one strand shown. In short, it runs like this:
as §1

The target of a further assay is ELF4 (Homo sapiens, UniProt Q99607 1-663). The following applies: protein: recombinant; tags: N-terminal GST; dsDNA, one strand shown. An outline of the steps:
as §1

Another assay addresses T9, ELK4 (Homo sapiens, UniProt P28324-2 1-405).
T9 sequence: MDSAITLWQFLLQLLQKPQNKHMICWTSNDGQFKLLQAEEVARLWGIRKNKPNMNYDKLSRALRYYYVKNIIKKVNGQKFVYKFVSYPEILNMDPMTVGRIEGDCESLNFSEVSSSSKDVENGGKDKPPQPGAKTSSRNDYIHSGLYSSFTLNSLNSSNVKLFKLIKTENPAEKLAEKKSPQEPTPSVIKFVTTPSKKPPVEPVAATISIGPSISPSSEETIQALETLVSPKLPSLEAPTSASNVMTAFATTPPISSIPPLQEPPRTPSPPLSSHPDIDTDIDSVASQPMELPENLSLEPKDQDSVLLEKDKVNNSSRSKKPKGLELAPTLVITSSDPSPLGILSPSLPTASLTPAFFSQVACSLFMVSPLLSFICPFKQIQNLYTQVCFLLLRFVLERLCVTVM
The following applies: protein: recombinant; tags: N-terminal GST; dsDNA, one strand shown. In short, it runs like this:
as §1

The target in another assay is T10, ETV2 (Homo sapiens, UniProt O00321 1-342).
T10 sequence: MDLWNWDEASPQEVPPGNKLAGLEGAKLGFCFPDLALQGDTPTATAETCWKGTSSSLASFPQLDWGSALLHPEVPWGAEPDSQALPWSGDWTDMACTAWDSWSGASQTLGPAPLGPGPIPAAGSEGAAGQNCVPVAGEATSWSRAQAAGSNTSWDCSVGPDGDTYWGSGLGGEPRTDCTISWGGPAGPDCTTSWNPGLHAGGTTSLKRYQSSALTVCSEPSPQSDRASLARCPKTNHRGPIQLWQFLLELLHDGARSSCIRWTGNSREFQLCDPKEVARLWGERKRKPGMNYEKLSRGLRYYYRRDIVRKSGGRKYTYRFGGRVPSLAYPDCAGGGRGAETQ
The following applies: protein: recombinant; tags: N-terminal GST; dsDNA, one strand shown. An outline of the steps: as §1

A further assay has as its target CRX (Homo sapiens, UniProt O43186 1-299). Conditions: protein: recombinant; tags: N-terminal GST; dsDNA, one strand shown. In short, it runs like this: as §1
The next assay has as its target ETV1 (Homo sapiens, UniProt P50549 1-477). The following applies: protein: recombinant; tags: N-terminal GST; dsDNA, one strand shown. An outline of the steps: as §1

Sequence of HSF1 (Q00613 whole entry): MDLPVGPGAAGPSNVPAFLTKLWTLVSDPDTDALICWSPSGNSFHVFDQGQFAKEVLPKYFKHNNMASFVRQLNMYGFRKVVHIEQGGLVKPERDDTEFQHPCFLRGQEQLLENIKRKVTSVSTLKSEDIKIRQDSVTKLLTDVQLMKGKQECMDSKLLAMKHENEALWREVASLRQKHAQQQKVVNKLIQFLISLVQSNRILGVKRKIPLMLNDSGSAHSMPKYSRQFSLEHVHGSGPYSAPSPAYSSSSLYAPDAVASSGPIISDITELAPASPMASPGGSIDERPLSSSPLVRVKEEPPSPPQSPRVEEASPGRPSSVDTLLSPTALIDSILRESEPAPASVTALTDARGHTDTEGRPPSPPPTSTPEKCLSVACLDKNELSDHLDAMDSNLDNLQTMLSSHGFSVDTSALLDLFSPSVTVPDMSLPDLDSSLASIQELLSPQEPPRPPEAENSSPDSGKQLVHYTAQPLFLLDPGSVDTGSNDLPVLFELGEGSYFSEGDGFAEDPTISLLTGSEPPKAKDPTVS
Sequence of ETV1 (P50549 whole entry): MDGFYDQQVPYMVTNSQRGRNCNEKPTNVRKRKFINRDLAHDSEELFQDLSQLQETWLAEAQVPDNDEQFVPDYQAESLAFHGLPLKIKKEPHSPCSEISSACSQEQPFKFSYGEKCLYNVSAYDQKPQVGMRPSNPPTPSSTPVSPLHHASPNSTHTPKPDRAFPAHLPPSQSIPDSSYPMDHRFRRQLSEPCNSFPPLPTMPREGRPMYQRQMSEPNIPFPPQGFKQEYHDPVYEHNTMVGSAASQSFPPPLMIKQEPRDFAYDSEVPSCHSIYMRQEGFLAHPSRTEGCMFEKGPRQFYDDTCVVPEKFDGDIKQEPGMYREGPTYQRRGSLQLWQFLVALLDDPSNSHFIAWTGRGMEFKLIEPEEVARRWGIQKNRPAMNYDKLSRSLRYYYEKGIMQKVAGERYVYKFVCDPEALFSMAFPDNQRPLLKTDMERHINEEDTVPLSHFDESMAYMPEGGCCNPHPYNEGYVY
Sequence of ELF4 (Q99607 whole entry): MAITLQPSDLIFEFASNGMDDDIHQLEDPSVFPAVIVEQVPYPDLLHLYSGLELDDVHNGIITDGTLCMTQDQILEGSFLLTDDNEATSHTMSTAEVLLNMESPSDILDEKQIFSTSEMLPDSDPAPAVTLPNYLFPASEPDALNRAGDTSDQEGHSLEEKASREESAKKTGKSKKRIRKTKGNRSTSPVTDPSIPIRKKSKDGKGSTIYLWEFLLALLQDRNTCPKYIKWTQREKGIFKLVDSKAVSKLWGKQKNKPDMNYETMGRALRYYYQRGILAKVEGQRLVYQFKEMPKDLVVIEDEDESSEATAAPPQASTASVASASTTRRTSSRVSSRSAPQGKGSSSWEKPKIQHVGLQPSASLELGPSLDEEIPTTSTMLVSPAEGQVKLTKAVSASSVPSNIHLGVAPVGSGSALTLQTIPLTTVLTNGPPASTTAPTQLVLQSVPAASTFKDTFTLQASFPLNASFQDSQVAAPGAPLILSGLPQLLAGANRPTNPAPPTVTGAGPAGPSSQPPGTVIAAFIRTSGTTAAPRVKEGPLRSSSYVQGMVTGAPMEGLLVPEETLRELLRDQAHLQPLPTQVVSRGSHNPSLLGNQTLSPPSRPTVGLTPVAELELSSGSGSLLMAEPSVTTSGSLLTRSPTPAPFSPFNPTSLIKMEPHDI
Sequence of ETV5 (P41161 whole entry): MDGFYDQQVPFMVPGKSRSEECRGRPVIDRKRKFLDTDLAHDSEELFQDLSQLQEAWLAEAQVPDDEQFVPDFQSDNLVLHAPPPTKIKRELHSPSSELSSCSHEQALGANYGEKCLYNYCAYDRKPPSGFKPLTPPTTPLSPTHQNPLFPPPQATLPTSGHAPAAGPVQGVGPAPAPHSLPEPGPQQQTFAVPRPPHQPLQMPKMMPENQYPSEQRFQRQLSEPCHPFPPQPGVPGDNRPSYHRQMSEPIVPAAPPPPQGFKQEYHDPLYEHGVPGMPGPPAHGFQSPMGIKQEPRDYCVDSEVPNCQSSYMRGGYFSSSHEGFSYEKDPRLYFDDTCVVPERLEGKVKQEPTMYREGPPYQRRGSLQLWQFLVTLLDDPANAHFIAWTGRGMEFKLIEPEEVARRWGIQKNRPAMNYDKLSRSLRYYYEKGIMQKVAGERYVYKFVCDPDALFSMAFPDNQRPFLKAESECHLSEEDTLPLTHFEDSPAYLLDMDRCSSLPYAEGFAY
Sequence of CRX (O43186 whole entry): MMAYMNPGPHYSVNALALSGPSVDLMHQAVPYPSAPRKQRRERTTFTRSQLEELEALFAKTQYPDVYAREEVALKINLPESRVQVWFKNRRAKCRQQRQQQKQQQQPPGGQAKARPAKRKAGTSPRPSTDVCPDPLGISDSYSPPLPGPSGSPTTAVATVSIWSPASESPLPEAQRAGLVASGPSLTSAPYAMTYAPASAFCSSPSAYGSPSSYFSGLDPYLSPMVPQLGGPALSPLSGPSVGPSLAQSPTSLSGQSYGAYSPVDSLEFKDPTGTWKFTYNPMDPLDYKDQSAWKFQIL

CTTGTT: the binding signal with FLI1 was 1.2 fold enrichment (6-mer frequency, TF over GST control); with ELK1 it was 1.18 fold enrichment (6-mer frequency, TF over GST control); in the assay with GABPA, 1.15 fold enrichment (6-mer frequency, TF over GST control); with ERG, 1.26 fold enrichment (6-mer frequency, TF over GST control); in the assay with ELF1, 1.21 fold enrichment (6-mer frequency, TF over GST control); with EHF it was 1.31 fold enrichment (6-mer frequency, TF over GST control). For the same sequence, the binding signal in the assay with SPI1 is 1.25 fold enrichment (6-mer frequency, TF over GST control); in the assay with SPIB it was 1.29 fold enrichment (6-mer frequency, TF over GST control); with ELK3, 1.3 fold enrichment (6-mer frequency, TF over GST control); with FEV, 1.15 fold enrichment (6-mer frequency, TF over GST control); with ETV5, 1.22 fold enrichment (6-mer frequency, TF over GST control); in the assay with HSF1 it was 1.09 fold enrichment (6-mer frequency, TF over GST control). In addition, the binding signal in the assay with SPIC is 1.25 fold enrichment (6-mer frequency, TF over GST control); with ELF4, 1.22 fold enrichment (6-mer frequency, TF over GST control); in the assay with ELK4 it was 1.17 fold enrichment (6-mer frequency, TF over GST control); with ETV2 it was 1.14 fold enrichment (6-mer frequency, TF over GST control); with CRX it was 1.1 fold enrichment (6-mer frequency, TF over GST control); with ETV1, 1.31 fold enrichment (6-mer frequency, TF over GST control).
